The structures appear in SMILES notation. Several values for one entry are separate records, joined by “and”; a condition that tells them apart may be missing. Equal values may be shown once. This is part of a sample that, as a whole, favours compounds with a hit. Of some 83,000 tested, about 20% had one in any assay.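 For each line, cells grew in 96-well plates with the test compound present at a single concentration for 48 hours.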 Activity calls are given as the source filed them. How the source made its calls: active means growth percent below 10; inactive means the rest.

Some test systems named below: HCT-15 colon; HT29 colon; SNB-75 CNS; U251 CNS; PC-3 prostate; SK-MEL-5 melanoma; UACC-62 melanoma; LOX IMVI melanoma; SK-MEL-28 melanoma; SK-MEL-2 melanoma; EKVX NSCLC; SN12C renal; UO-31 renal; TK-10 renal; ACHN renal; CAKI-1 renal; A498 renal; HL-60(TB) leukemia; CCRF-CEM leukemia; SNB-19 CNS.
Holding throughout (experiment): NCI-60 one-dose screen, 48 h (100 = growth as untreated, 0 = no growth, -100 = all killed)
Settings in all cases: 10 µM unless noted

In the case of `CCCCS(=O)(=O)Cl`, the growth was 108% (inactive) in the test on HCT-15 colon; 113% (inactive) in the test on HT29 colon; 93.5% (inactive) in the test with SNB-75 CNS; 105% (inactive) in the test on U251 CNS; 89.6% (inactive) with PC-3 prostate; 98.2% (inactive) in the test with SK-MEL-5 melanoma. Moreover, the growth is 106% (inactive) with UACC-62 melanoma; 99.9% (inactive) in the test with LOX IMVI melanoma; 107% (inactive) with SK-MEL-28 melanoma; 106% (inactive) with SK-MEL-2 melanoma; 94.8% (inactive) in the test with EKVX NSCLC; 104% (inactive) with SN12C renal. The growth was 100% (inactive) in the test with UO-31 renal; 103% (inactive) in the test with TK-10 renal; 110% (inactive) with ACHN renal; 100% (inactive) in the test with CAKI-1 renal; 97.9% (inactive) with A498 renal; 105% (inactive) in the test with HL-60(TB) leukemia. Moreover, in the test with CCRF-CEM leukemia, the growth was 103% (inactive).
`CC[C@H](C)[C@H](NC(=O)[C@H]1CCCCN1C)C(=O)N(C)[C@H](CCc1nc(C(=O)N[C@@H](Cc2ccccc2)C[C@H](C)C(=O)O)cs1)C(C)C`: the growth was 27.3% (inactive) in the test on HCT-15 colon; -3.57% (active) in the test with HT29 colon; 39.5% (inactive) in the test on SNB-19 CNS; 7.98% (active) in the test with U251 CNS; 29.1% (inactive) in the test on PC-3 prostate; 5.59% (active) with SK-MEL-5 melanoma. The growth in the test with UACC-62 melanoma was 52.2% (inactive); with LOX IMVI melanoma, 15.2% (inactive); in the test with SK-MEL-28 melanoma, 59.4% (inactive); in the test with SK-MEL-2 melanoma, 32.3% (inactive); with EKVX NSCLC, 47.7% (inactive); in the test with SN12C renal, 46.8% (inactive). The growth with UO-31 renal is 49% (inactive); in the test with TK-10 renal it was 49.4% (inactive); in the test on ACHN renal, 47% (inactive); in the test with CAKI-1 renal, 51.2% (inactive); in the test with A498 renal, -7.5% (active); with HL-60(TB) leukemia it was -34.5% (active). The growth in the test with CCRF-CEM leukemia was 14.9% (inactive).
In the case of `CN(C)c1ccc([N+](=O)[O-])c([N+](=O)[O-])c1`, the growth was 110% (inactive) and 100% (inactive) with HCT-15 colon; 109% (inactive) and 102% (inactive) with HT29 colon; 106% (inactive) and 102% (inactive) in the test on SNB-19 CNS; 101% (inactive) and 96.9% (inactive) in the test on U251 CNS; 105% (inactive) and 100% (inactive) in the test with PC-3 prostate; 101% (inactive) and 97% (inactive) in the test with SK-MEL-5 melanoma. The growth in the test with UACC-62 melanoma was 97.6% (inactive) and 90.3% (inactive); with LOX IMVI melanoma it was 93% (inactive); in the test on SK-MEL-28 melanoma it was 104% (inactive); in the test on SK-MEL-2 melanoma, 90% (inactive) and 103% (inactive); in the test with EKVX NSCLC, 96% (inactive) and 96.2% (inactive); with SN12C renal it was 105% (inactive) and 97.7% (inactive). Besides, the growth with UO-31 renal was 117% (inactive) and 84.7% (inactive); with TK-10 renal, 135% (inactive) and 114% (inactive); with ACHN renal it was 98.1% (inactive) and 106% (inactive); in the test with CAKI-1 renal it was -35% (active) and 87.6% (inactive); with HL-60(TB) leukemia it was 66.7% (inactive) and 88.1% (inactive).
`COc1cc(/C=C\[N+](=O)[O-])ccc1OCc1ccccc1`: the growth in the test on HCT-15 colon was -11.7% (active); in the test with HT29 colon it was 4.62% (active); with SNB-19 CNS it was 36.5% (inactive); in the test with U251 CNS, 5.01% (active); with PC-3 prostate, 23% (inactive); in the test with SK-MEL-5 melanoma, 65.2% (inactive). Further, the growth with UACC-62 melanoma was 30.5% (inactive); in the test on LOX IMVI melanoma it was -83.3% (active); in the test on SK-MEL-28 melanoma, 18.5% (inactive); with SK-MEL-2 melanoma, 89.5% (inactive); in the test with EKVX NSCLC, 91.5% (inactive); in the test on SN12C renal it was 56.6% (inactive). Moreover, the growth in the test on UO-31 renal was 30.2% (inactive); in the test with TK-10 renal, 66.3% (inactive); in the test on ACHN renal it was 46.4% (inactive); with CAKI-1 renal, 73.7% (inactive); with A498 renal it was 71.1% (inactive); in the test on HL-60(TB) leukemia, 3.4% (active). The growth in the test with CCRF-CEM leukemia is 14.5% (inactive).
As to `Cc1cc(N(CCCl)CCCl)ccc1C=Nc1ccc(-c2csc(-c3ccccc3)n2)cc1`, the growth with HCT-15 colon is 103% (inactive); in the test with HT29 colon, 112% (inactive); with SNB-19 CNS it was 79.4% (inactive); in the test with U251 CNS it was 85% (inactive); in the test with PC-3 prostate it was 69.6% (inactive); in the test on SK-MEL-5 melanoma, 80.8% (inactive). For the same molecule, the growth was 58.8% (inactive) with UACC-62 melanoma; 80.2% (inactive) in the test on LOX IMVI melanoma; 105% (inactive) with SK-MEL-28 melanoma; 97.2% (inactive) in the test on SK-MEL-2 melanoma; 111% (inactive) in the test on EKVX NSCLC; 64.4% (inactive) in the test on SN12C renal. Moreover, the growth with UO-31 renal was 59.9% (inactive); in the test with TK-10 renal, 113% (inactive); in the test on ACHN renal, 80.5% (inactive); in the test on CAKI-1 renal it was 32.7% (inactive); with A498 renal, 97.7% (inactive); in the test on HL-60(TB) leukemia, 49.1% (inactive). In addition, the growth in the test on CCRF-CEM leukemia was 46.5% (inactive).
For `C=CC[PH+](c1ccccc1)c1ccccc1.C=CC[PH+](c1ccccc1)c1ccccc1.[Pt+2].[S-]c1ncccn1.[S-]c1ncccn1`, the growth with HCT-15 colon was -29.3% (active); in the test on HT29 colon it was 0.0923% (active); in the test with SNB-19 CNS, 74.9% (inactive); with U251 CNS, 59.1% (inactive); in the test on PC-3 prostate, 38.8% (inactive); with SK-MEL-5 melanoma, 66.6% (inactive). For the same molecule, the growth in the test on UACC-62 melanoma was 27.7% (inactive); in the test with LOX IMVI melanoma, -68.3% (active); with SK-MEL-28 melanoma, -30.9% (active); in the test with SK-MEL-2 melanoma, 75% (inactive); with EKVX NSCLC, 2.19% (active); in the test on SN12C renal, 40.3% (inactive). Besides, the growth in the test with UO-31 renal is -94.5% (active); in the test on TK-10 renal it was -3.54% (active); with ACHN renal, -43.3% (active); in the test on CAKI-1 renal, 5.27% (active); with A498 renal, 103% (inactive); with HL-60(TB) leukemia, -5.51% (active). Moreover, the growth in the test on CCRF-CEM leukemia is 6.99% (active).
In the case of `C(=NC1CCCCC1)=NC1CCCCC1`, the growth in the test with HCT-15 colon is 108% (inactive); in the test with HT29 colon, 101% (inactive) and 91.9% (inactive); in the test with SNB-75 CNS, 87.5% (inactive) and 79.6% (inactive); in the test with U251 CNS, 117% (inactive); with PC-3 prostate it was 97.5% (inactive) and 48.6% (inactive); in the test with SK-MEL-5 melanoma, 103% (inactive) and 61.4% (inactive). The growth in the test on UACC-62 melanoma was 104% (inactive) and 87.6% (inactive); in the test on LOX IMVI melanoma it was 109% (inactive); in the test with SK-MEL-2 melanoma it was 92.8% (inactive) and 94.4% (inactive); with EKVX NSCLC, 41.3% (inactive); in the test with SN12C renal it was 100% (inactive) and 82.2% (inactive); with UO-31 renal it was 98% (inactive) and 76.9% (inactive). Further, the growth was 101% (inactive) and 104% (inactive) in the test with TK-10 renal; 97.5% (inactive) with ACHN renal; 91.3% (inactive) and 88.7% (inactive) in the test on CAKI-1 renal; 118% (inactive) and 46.3% (inactive) in the test on HL-60(TB) leukemia; 77.3% (inactive) in the test with CCRF-CEM leukemia.
Regarding `C[C@]12CC[C@H]3[C@@H](CC=C4c5nc(-c6ccc(Br)cc6)sc5CC[C@@]43C)[C@@H]1CC[C@@H]2O`, the growth with HCT-15 colon is 89.1% (inactive); with HT29 colon, 109% (inactive); in the test with SNB-19 CNS, 84.4% (inactive); in the test with U251 CNS, 63.4% (inactive); in the test on PC-3 prostate it was 101% (inactive); in the test with SK-MEL-5 melanoma, 97.1% (inactive). Besides, the growth with UACC-62 melanoma is 84.4% (inactive); in the test with LOX IMVI melanoma, 90% (inactive); in the test on SK-MEL-28 melanoma it was 90.1% (inactive); with SK-MEL-2 melanoma it was 101% (inactive); with EKVX NSCLC, 109% (inactive); with SN12C renal it was 91.4% (inactive). The growth is 95.6% (inactive) in the test with UO-31 renal; 110% (inactive) with TK-10 renal; 93.4% (inactive) in the test with ACHN renal; 85.4% (inactive) with CAKI-1 renal; 107% (inactive) with A498 renal; 94.3% (inactive) in the test with HL-60(TB) leukemia. In addition, the growth in the test with CCRF-CEM leukemia was 96.1% (inactive).

These data come from PubChem BioAssay (NCI).
